# Measurements from PubChem BioAssay (NCI).
# About 83,000 compounds went through this panel and 20% of them were active in at least one assay; those are over-represented in the sample as a whole.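 Treatment: one concentration, 48 hours, 96-well format. Scoring: percent growth, with anything below 10 considered active.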 Unmarked numbers belong to inactive results. The source made the active and inactive calls.
# Legend:
# Test in all cases: NCI-60 one-dose screen, 48 h (100 = growth as untreated, 0 = no growth, -100 = all killed)
# Settings in all cases: 10 µM unless noted
# RPMI-8226 leukemia = system: RPMI-8226 leukemia
# OVCAR-8 ovarian = system: OVCAR-8 ovarian
# OVCAR-5 ovarian = system: OVCAR-5 ovarian
# OVCAR-4 ovarian = system: OVCAR-4 ovarian
# SK-OV-3 ovarian = system: SK-OV-3 ovarian
# IGROV1 ovarian = system: IGROV1 ovarian
# OVCAR-3 ovarian = system: OVCAR-3 ovarian
# HS 578T breast = system: HS 578T breast
# NCI/ADR-RES ovarian = system: NCI/ADR-RES ovarian
# T-47D breast = system: T-47D breast
# BT-549 breast = system: BT-549 breast
# MDA-MB-435 melanoma = system: MDA-MB-435 melanoma
# SW-620 colon = system: SW-620 colon
# MCF7 breast = system: MCF7 breast
# HCT-116 colon = system: HCT-116 colon
# HCC-2998 colon = system: HCC-2998 colon
# KM12 colon = system: KM12 colon
# SR leukemia = system: SR leukemia
SMILES,growth (RPMI-8226 leukemia),growth (OVCAR-8 ovarian),growth (OVCAR-5 ovarian),growth (OVCAR-4 ovarian),growth (SK-OV-3 ovarian),growth (IGROV1 ovarian),growth (OVCAR-3 ovarian),growth (HS 578T breast),growth (NCI/ADR-RES ovarian),growth (T-47D breast),growth (BT-549 breast),growth (MDA-MB-435 melanoma),growth (SW-620 colon),growth (MCF7 breast),growth (HCT-116 colon),growth (HCC-2998 colon),growth (KM12 colon),growth (SR leukemia)
O=C1/C=C/[C@@H](O)[C@@H]2C[C@@H](O)C[C@H]2/C=C/CCC[C@H](CCc2ccc3ncccc3c2)O1,17.7%,18%,27.5%,14.3%,17.5%,-4.38% (active),-17.5% (active),41%,2.87% (active),0.682% (active),7.66% (active),5.74% (active),-14.2% (active),2.74% (active),-53.6% (active),12.9%,-40.3% (active),
Cn1cc(-c2nc(-c3c[nH]c4c(Cl)nccc34)cs2)c2cc(F)ccc21,90.1%,89.6%,119%,88%,100%,117%,114%,113%,111%,48.6%,118%,98.6%,102%,68.1%,105%,119%,96.4%,
CCCCN1C=CCN(CCCC)C1,37.9%,44.2%,82.7%,42.6%,84.2%,46.4%,13.1%,88.9%,108%,6.14% (active),56.9%,6.59% (active),73.4%,32.5%,34%,46.2%,22.9%,
Cn1cc(-c2csc(-c3c[nH]c4ccccc34)n2)c2ccnc(Cl)c21,53.8%,78.3%,127%,48.5%,93.9%,91.8%,81%,80.8%,81.8%,18.4%,93.8%,75.7%,41.7%,30.3%,59.4%,92.4%,58.9%,
CN1CCN(c2ccc(NC3=C(Cl)C(=O)c4ncccc4C3=O)cc2C(F)(F)F)CC1,,30.4%,100%,-96.8% (active),84.9%,,-82.9% (active),92.9%,81.9%,-19.7% (active),89.8%,-62.5% (active),-53% (active),-49.1% (active),-57.3% (active),105%,105%,9.03% (active)
N#Cc1c(-c2cccc([N+](=O)[O-])c2)nc(SCC(=O)c2ccc(Cl)cc2)[nH]c1=O,102%,99.3%,102%,102%,95.4%,104%,,97.6%,97.2%,105%,99.7%,100%,98.4%,105%,105%,106%,99.4%,
N#Cc1c(-c2ccccc2)nc2c(c(-c3ccccc3)nn2-c2ccccc2)c1-c1ccc(O)cc1,12.9%,56%,81.2%,72.2%,71.1%,72%,54.2%,,70.5%,35.3%,59.7%,51.5%,16.5%,14.8%,34.8%,72%,47.1%,
Cc1c(C(=O)NCCC(=O)NO)sc2ncnc(Nc3ccc(NC(=O)Nc4cccc(C(F)(F)F)c4)cc3)c12,102%,102%,104%,105%,115%,102%,112%,93.5%,103%,101%,137%,,104%,89.2%,108%,112%,100%,
Cn1c(-c2c(N)n(CCCN3CCOCC3)c3nc(C#N)c(C#N)nc23)nc2ccccc21,5.09% (active),48.1%,82%,73.7%,93.6%,65.6%,65.5%,94.3%,78.6%,49.9%,35.6%,79.3%,39.7%,52.9%,,80%,75.6%,
Cc1nn(-c2ccccc2)c(Cl)c1/C=N\N=c1/sc2ccccc2n1C,78.6%,98.2%,92.6%,117%,94.7%,96.2%,111%,,104%,93.7%,92.8%,102%,101%,97%,84.5%,101%,106%,
CN[C@@H](C)C(=O)N[C@H]1CCS[C@H]2CC(C)(C)[C@@H](C(=O)N[C@H]3c4ccccc4C[C@H]3OCC#CC#CCO[C@@H]3Cc4ccccc4[C@@H]3NC(=O)[C@H]3N4C(=O)[C@@H](NC(=O)[C@H](C)NC)CCS[C@H]4CC3(C)C)N2C1=O,71.2%,77.3%,109%,-33.1% (active),-71.6% (active),116%,86.2%,82.2%,,86.1%,-15.4% (active),54.8%,105%,64.7%,99%,90.2%,110%,
Cc1ncc(C(=O)Nc2ccc(CN3CCN(C)CC3)c(C(F)(F)F)c2)cc1C#Cc1cnc(N)cc1C#N,-7.94% (active),-66.4% (active),-94.1% (active),30.2%,20.6%,5.92% (active),39.5%,-18.2% (active),-46.8% (active),57.8%,38%,,-57.4% (active),-75.6% (active),-71.5% (active),54.5%,-83.1% (active),
COC1=CC(=O)c2ccccc2C1=O,73%,65.4%,107%,70.4%,101%,83.6%,24.5%,100%,60.8%,59%,85%,-48.2% (active),108%,56.9%,29.9%,107%,94.8%,
C[C@H]1[C@H]2[C@H]3CC[C@@H]4[C@@]5(C)CC[C@H](O)C(C)(C)[C@@H]5CC[C@@]4(C)[C@]3(C)CC[C@]23CO[C@]1(C)[C@@H](C(=O)/C=C\c1ccco1)C3,106%,99.3%,102%,111%,103%,108%,103%,95.8%,95.3%,84.8%,105%,,97.1%,101%,100%,104%,100%,
N#CC1=C(N)Oc2c(ccc3ccccc23)C1c1ccccc1Cl (stereo not drawn),30.1%,7.5% (active),38.8%,42.2%,59.3%,24.9%,5.72% (active),16.8%,,66.5%,20.7%,-41.2% (active),21.9%,16.8%,11.9%,17.7%,12.8%,
O=C1NN(C(=O)c2ccccc2)C(c2ccc(Cl)c(Cl)c2)=C/C1=C\c1ccc([N+](=O)[O-])cc1,59.2%,89.3%,113%,75.2%,96.7%,84.3%,86.6%,78.3%,92.6%,76.7%,52.4%,86.5%,42.9%,83.6%,90.7%,44.6%,51.7%,

SMILES,growth (RPMI-8226 leukemia),growth (OVCAR-8 ovarian),growth (OVCAR-5 ovarian),growth (OVCAR-4 ovarian),growth (SK-OV-3 ovarian),growth (IGROV1 ovarian),growth (OVCAR-3 ovarian),growth (HS 578T breast),growth (NCI/ADR-RES ovarian),growth (T-47D breast),growth (BT-549 breast),growth (MDA-MB-435 melanoma),growth (SW-620 colon),growth (MCF7 breast),growth (HCT-116 colon),growth (HCC-2998 colon),growth (KM12 colon),growth (SR leukemia)
CC(=O)[C@H]1CCC/C=C/[C@@H]2C[C@H](O)C[C@H]2[C@H](O)/C=C/C(=O)O1,14.2%,11.3%,32.3%,18.9%,23.9%,-5.3% (active),-31.1% (active),36.9%,3.11% (active),-12.2% (active),9.71% (active),8.17% (active),-33.5% (active),3.81% (active),-45.1% (active),-23.3% (active),-26.9% (active),
Oc1ccc(C2c3ccccc3Oc3ccccc32)c2cccnc12,28.8%,7.16% (active),44.9%,30.6%,31.4%,20.4%,56.5%,77.6%,7.48% (active),31.1%,29.3%,,23.5%,17.4%,20.1%,35.4%,,
COc1cc(/C=C\c2cc(OC)c(OC)c(OC)c2)cc(NC(=O)/C=C/c2cc(OC)c(OC)c(OC)c2)c1OC,45%,56.6%,77.3%,61%,50.8%,52.8%,51.1%,68.6%,17.8%,19.6%,26.2%,-13.1% (active),57%,27.6%,41.1%,70.8%,28.7%,
COc1cc2cc(Oc3cccc(NC(=O)Nc4cc(C(F)(F)F)cc(C(F)(F)F)c4)c3)c(C)nc2cc1OC,1.15% (active),14.2%,14.6%,27.9%,-1.05% (active),19.8%,1.71% (active),-10.7% (active),7.03% (active),7.52% (active),1.44% (active),-2.55% (active),,0.59% (active),3.73% (active),,5.61% (active),
COc1ccc(/C=C/C(=O)Nc2cc(/C=C\c3cc(OC)c(OC)c(OC)c3)cc(OC)c2OC)cc1OC,30.7%,34.2%,63.2%,47.7%,11.6%,40.1%,12.2%,29%,-11.2% (active),6.43% (active),8.93% (active),-35% (active),35.2%,16.8%,19.2%,55.6%,17.1%,
O=C1CC(=O)OC(c2ccc([N+](=O)[O-])cc2)O1,14.1%,11.6%,-3.68% (active),24.6%,89.6%,-59.6% (active),-60.6% (active),13.1%,-44.3% (active),17.9%,51.4%,-27.9% (active),-42.8% (active),7.35% (active),-68.8% (active),7.55% (active),-75.3% (active),
COc1cc(/C=C/C(=O)c2nc3cc(F)ccc3nc2C)cc(OC)c1OC,-4.08% (active),36%,89.7%,77.8%,113%,34.8%,55.3%,61.4%,41.3%,48%,112%,75%,29.9%,34.1%,44.5%,,36.2%,
O=C(Cn1c[n+](CC(=O)c2ccc([N+](=O)[O-])cc2)c2ccccc21)Nc1cccc2cccnc12,10.2%,93.2%,93.9%,20.4%,109%,71.1%,38.6%,74.6%,102%,33.9%,35.9%,60%,54.8%,31.4%,37.2%,50.4%,78.4%,
CCN(c1ccccc1)S(=O)(=O)c1cc([N+](=O)[O-])ccc1Cl,43.8%,79.8%,67.4%,25.1%,55.3%,54%,74.7%,82%,42.2%,26.6%,49.4%,62.3%,46.3%,52.6%,24.6%,110%,54.1%,
CCN1C(=O)N(CC)C2Nn3c(s/c(=C\c4ccc(OC)cc4)c3=O)=NC21 (stereo not drawn),69.8%,67.3%,83.9%,63.7%,62.7%,54.8%,19.2%,43.6%,44.2%,48.8%,62.9%,-26.9% (active),,21%,29.4%,95.7%,37.8%,
CC(C)=CCC[C@](C)(O)[C@H]1CC[C@]2(C)[C@@H]1CC[C@@H]1[C@@]3(C)C/C(=C/c4ccccc4)C(=O)C(C)(C)[C@@H]3CC[C@]12C,79.3%,93.4%,102%,89.2%,97.8%,101%,103%,91.3%,100%,87.4%,100%,90.3%,,94.6%,85.1%,98.8%,90%,
O=S(=O)(NCCNc1nccc(-c2c(-c3cccc(O)c3)nc3occn23)n1)c1ccc(C(F)(F)F)cc1,105%,102%,138%,118%,95.8%,73.8%,113%,100%,105%,79.2%,107%,45%,126%,67.2%,90.1%,132%,94.4%,
COc1ccc(C(=O)c2cc(C)c(OC)c(C)c2)c(OC)c1NC(C)=O,21.2%,16.9%,37.8%,61.6%,11%,31.5%,5.93% (active),14.4%,0.837% (active),60.6%,16.3%,-65.2% (active),21.2%,20.8%,8.06% (active),13.8%,8.12% (active),
CC1(C)CC(O)CCCCCCOc2c(CN)cccc2NC(=O)c2nc(cnc2N)-c2ccc(cc2)S1(=O)=O (stereo not drawn),-41.5% (active),23.5%,68.4%,-22.1% (active),44.9%,9.31% (active),-5.21% (active),13.2%,67.1%,66.2%,28.2%,20%,,-16% (active),-63.6% (active),28.6%,-10.7% (active),
CC(C)c1ccc(Nc2ccc3c(OCCCN4CCN(C)CC4)cccc3n2)cc1,2.88% (active),88.7%,81.2%,74.2%,99.9%,83.1%,79.4%,77%,,68.9%,79.6%,22.6%,4.69% (active),18.2%,18.6%,64.7%,39.3%,
